From PubChem BioAssay AID488890 (Southern Research Specialized Biocontainment Screening …, 2010)
Out of some 320,000 compounds screened, about 1,300 (0.41%) were called active. About 3% were inconclusive and are not listed. No rule for the calls is given here. A selection follows. Entries with a potency or affinity are not part of this list.

Assay: growth inhibition of non-replicating M. tuberculosis (AID 488890);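 also: plate controls were DMSO cells for no effect and high antibiotic wells for full effect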
Conditions: Mycobacterium tuberculosis non-replicating, at 25 µM, stronger effect = higher value

Row | Structure (SMILES) | inhibition [%]
1 | COC(=O)C1=C(N)Oc2cc(C)n(CC3CCCO3)c(=O)c2C1c1ccccc1 (centres undefined) | 2.48
2 | Cc1ccnc(NC(=O)C2CCN(S(=O)(=O)c3cccc4nonc34)CC2)c1 | 9.48
3 | Cc1ccccc1NC(=O)c1cccc(S(=O)(=O)Nc2cccc(C(=O)O)c2)c1 | 19.2
4 | CC1(C)Oc2ccc(C(=O)NN)cc2NC1=O | 9.35
5 | CC1=C/C(=C\c2ccc3c(c2)OCO3)C(=O)S1 | 31.9
6 | COc1ccc(/C=C2\N=C(SC)SC2=O)cc1OC | 76.1
7 | CC1(C)CC(=O)C(C=Nc2ccc(N)cc2)=C(O)C1 | 23.2
8 | CCOc1ccc(N=CC2=C(O)CC(C)(C)CC2=O)cc1 | 31.2
9 | CCOc1cc(C2NCc3ccccc3-n3cccc32)ccc1OC (centres undefined) | 1.16
10 | O=C1CN(C(=O)COC(=O)CCC(=O)c2ccc(Cl)cc2)c2ccccc2N1 | 16.1
11 | COc1cccc(CNCc2ccc(OC)cc2OC)c1 | 16.2
12 | COc1ccc(CNCc2ccc3ccccc3c2)c(OC)c1 | 23.2
13 | COc1ccc(C)cc1NC(=O)c1sc2ncn(CC(=O)N3CCCCC3)c(=O)c2c1C | -1.26
14 | Cc1nc2ccc(NC(=O)c3ccc(C)c(S(=O)(=O)N4CCOCC4)c3)cc2s1 | 29.1
15 | CC1C(C)C(O)(c2ccccc2)CCN1C (centres undefined) | -18.2
16 | OC(c1ccccc1)C1CN(Cc2ccccc2)CCC1(O)c1ccccc1 (centres undefined) | 16.7
17 | OC1(c2ccccc2)CCN(Cc2ccccc2)CC1 | -5.95
18 | CCN1CCC(O)(c2ccccc2)C(C(=O)c2ccccc2)C1 (centres undefined) | 3.22
19 | O=C(NCc1ccco1)[C@@H]1CSC2c3ccccc3C(=O)N21 (some centres undefined) | -2.9
20 | CCCN(CC(=O)Nc1ccccc1OC)C(=O)c1ccc(=O)[nH]c1 | -2.3
21 | CN1CCN(c2ccccc2NC(=O)c2ccc(-c3ccc(Br)cc3)o2)CC1 | 7.26
22 | CN1CCN(c2ccc(NC(=O)c3ccc(-c4ccccc4F)o3)cc2)CC1 | 79.5

Row | Structure (SMILES) | inhibition [%]
23 | NC(=O)C1CCN(C(=S)c2ccc(-c3ccc(Br)cc3)o2)CC1 | 76.2
24 | S=C(c1ccc(-c2ccc(Br)cc2)o1)N1CCOCC1 | 74
25 | CS(=O)(=O)N1CCN(c2ccc(NC(=O)c3ccc(-c4ccc(Cl)cc4)o3)cc2)CC1 | -19.8
26 | CN1CCN(c2ccc(NC(=O)c3ccc(Br)o3)cc2)CC1 | -1.79
27 | COC(=O)c1ccccc1NC(=O)CSc1ccc(C)cc1 | 66.9
28 | Cc1onc(-c2c(Cl)cccc2Cl)c1C(=O)NC(=S)Nc1sc2c(c1C(N)=O)CCC(C)C2 (centres undefined) | 1.7
29 | Cc1ccccc1C(=O)NC(=S)NC1CCSC1=O (centres undefined) | 6.25
30 | COc1ccc(NS(=O)(=O)c2ccc(NC(=S)NC(=O)c3ccc(Br)cc3)cc2)nn1 | 52.8
31 | CSCCC(NC(N)=O)C(=O)Nc1ccc(C)cc1 (centres undefined) | -6.3
32 | Cc1ccc2cc3c(nc2c1)N(c1ccccc1)CC3 | -3.46
33 | COc1ccc2cc3c(nc2c1)OCC3 | 52
34 | CCOC(=O)NC(=O)/C(N=Nc1cccc(C(F)(F)F)c1)=C(\C)O | 22.5
35 | COc1ccc(NC(=O)COC(=O)CN2C(=O)C3CC=CCC3C2=O)c([N+](=O)[O-])c1 (centres undefined) | 3.95
36 | O=C(O)c1ccc(-[n+]2c(-c3ccccc3)cc(-c3ccccc3)cc2-c2ccccc2)cc1 | -4.01
37 | CS(=O)(=O)N(CC(=O)N1CCOCC1)c1cc(C(F)(F)F)ccc1Cl | -10.6
38 | COc1ccc(C(=O)OCC(=O)c2ccc(Cl)s2)c(OC)c1OC | 52.4
39 | COc1ccc(C(=O)OCC(=O)c2ccc(Br)s2)c(OC)c1 | 66.5
40 | O=C(NCCSc1ccccc1)c1ccc(CN2CCOCC2)cc1 | 11.6
41 | Cn1c(N2CCN(C(c3ccccc3)c3ccccc3)CC2)nc2c1c(=O)[nH]c(=O)n2C | -1.75
42 | Nc1ccc2c(c1)C(=O)c1ccccc1-2 | 79.4
43 | Nc1ccc2c(c1)C(=O)c1ccccc1C2=O | -1.17
44 | Cc1cc(NC(=O)CSc2nnc(C3COc4ccccc4O3)o2)no1 (centres undefined) | 1.04

Row | Structure (SMILES) | inhibition [%]
45 | O=C(CSc1nnc(C2COc3ccccc3O2)o1)Nc1ccc(F)cc1Cl (centres undefined) | 27.9
46 | CCOc1ccc(OCc2ccc(C(=O)N/N=C(\C)c3ccccn3)cc2)cc1 | 94.8
47 | C/C(CCc1ccccc1)=N\NC(=O)CCc1ccccc1 | 2.92
48 | C/C(=N\NC(=O)c1ccccc1O)C1CC1 | -6.46
49 | C/C(=N\NC(N)=O)c1cccc(Cl)c1 | -5.88
50 | CCC/C(=N/NC(=O)c1cccc(Cl)c1)c1ccccc1 | 76.9
51 | CSC(=NNC(=O)c1ccccc1O)SC | 14.8
52 | CC(/C=C/c1ccccc1)=N\NC(=O)CCc1ccccc1 | -7.22
53 | CCOc1ccc(/C(C)=N\NC(=O)Cc2ccccc2)cc1 | 3
54 | O=C(NCc1nnc(SCC(=O)N2CCC(Cc3ccccc3)CC2)o1)c1ccccc1F | 47.1
55 | CCCCn1c(N)c(N(C)C(=O)c2cc3c(s2)CCCCC3)c(=O)[nH]c1=O | 19.5
56 | Cc1ccc(N(CC(=O)NCc2ccco2)C(=O)CCC(=O)Nc2nccs2)cc1C | -4.11
57 | CCc1ccc(NC(=O)CSc2nc(O)cc(=O)n2C2CCCC2)cc1 | 37.7
58 | COc1ccc(Cl)cc1NC(=O)CN(C)C(=O)c1cc(=O)c2ccccc2o1 | -2.49
59 | CCOC(=O)c1sc(NC(=O)CSc2ccccn2)c(C#N)c1C | 5.94
60 | CC(=O)N(Cc1ccccc1)Cc1cn(CCC#N)nc1-c1cccc([N+](=O)[O-])c1 | -6.03
61 | CC(=O)N1CCC(=NNC(=O)c2cc3ccccc3cc2O)CC1 | 4.69
62 | CC(/C=C/c1ccco1)=N\NC(=O)c1cccnc1 | 12.9
63 | C/C(CC(=O)N1CCCC1)=N\NC(=O)c1cc2ccccc2cc1O | 7.43
64 | CC(/C=C/c1ccco1)=N/NC(=O)c1ccccc1Cl | 48.9
65 | C/C(=N\NC(=O)c1c[nH]c2ccccc12)c1ccc(C)o1 | 33.3
66 | C/C(=N\NC(=O)c1cc2ccccc2cc1O)c1ccc2c(c1)OCO2 | 14.4

Row | Structure (SMILES) | inhibition [%]
67 | CCCCC(NC(=O)c1ccc(Cl)cc1)C(=O)O (centres undefined) | -0.66
68 | O=C(C[n+]1cccc(CNC(=O)c2ccc(OC(F)F)cc2)c1)Nc1ccccc1Cl | 7.02
69 | O=C(c1ccc([N+](=O)[O-])cc1)N1CCN(Cc2ccccc2[N+](=O)[O-])CC1 | 12.7
70 | COc1ccc(C2C(C(=O)NCCN3CCOCC3)c3ccccc3C(=O)N2C2CCCCC2)cc1 (centres undefined) | 28.1
71 | O=C(/C=C/NCc1cccnc1)c1ccc(Br)cc1 | 77.9
72 | COc1cc(NC(=O)CSc2nc(=O)n(CCN3CCOCC3)c3c2CCC3)cc(OC)c1 | 1.82
73 | O=C(C1CCCN1S(=O)(=O)c1cccc2nsnc12)N1CCN(c2ccc(F)cc2)CC1 (centres undefined) | -10
74 | COc1ccc(N(CC(=O)Nc2ccc(F)c(Cl)c2)S(=O)(=O)c2c(C)noc2C)cc1 | 19.1
75 | CCc1noc(C)c1C(=O)OC(C)C(=O)c1c(C)[nH]c2ccccc12 (centres undefined) | 26.3
76 | Cc1cnc(C(=O)OC(C)C(=O)c2c(C)[nH]c3ccccc23)cn1 (centres undefined) | 12.1
77 | CCN(CC)C(=O)CSc1nnc(-c2ccco2)o1 | 18.1
78 | CCCOc1ccc(C(=O)CCNc2cccc(Cl)c2)cc1 | 74.8
79 | O=C1NC(=O)N(Cc2ccco2)C(=O)/C1=C/c1cccn1CCOc1ccccc1Cl | 62.6
80 | Cc1cccc(OCCn2cccc2/C=C2/C(=O)NC(=O)N(Cc3ccco3)C2=O)c1 | 49.4
81 | O=C(NCCCOc1cccc(CN2CCCCC2)c1)c1ccc(Cl)c(Cl)c1 | 56.6
82 | COc1cccc(Nc2nc(C)cc(C)c2C(N)=O)c1 | -12.4
83 | COc1ccc2cc(CN(Cc3cccs3)Cc3nnnn3Cc3ccccc3)c(=O)[nH]c2c1 | 27.5
84 | Cc1[nH]n(-c2ccccc2)c(=O)c1C(=O)c1ccc([N+](=O)[O-])cc1 | 16.4
85 | Cc1[nH]n(-c2ccccc2)c(=O)c1C(=O)c1cccc(F)c1 | 69
86 | Cc1cccc[n+]1CC(=O)/C=C1\N(C)c2ccccc2C1(C)C | -1.75
87 | COc1ccc(CN2CCC(n3nccc3NC(=O)C3CC3)CC2)c(OC)c1OC | -1.17
88 | O=S(=O)(NCCN1CCOCC1)c1cc(Cl)ccc1Cl | 10.9

Row | Structure (SMILES) | inhibition [%]
89 | Cc1cc(C(=O)N/N=C/c2ccc(C)s2)n[nH]1 | 4.06
90 | CC(C)(C)c1cc(C(=O)N/N=C/c2ccc(-c3ccccc3[N+](=O)[O-])o2)n[nH]1 | 26.9
91 | Cc1ccsc1/C=N\NC(=O)c1cc(C(C)(C)C)[nH]n1 | 12.6
92 | Cc1cc(C(=O)N/N=C/c2cccc([N+](=O)[O-])c2O)n[nH]1 | 14.7
93 | Cc1c(C(=O)OCC[N+]2(C)CCCCC2)oc2ccccc12 | -0.02
94 | O=C(NCC(c1cccs1)N1CCOCC1)c1cccc([N+](=O)[O-])c1 (centres undefined) | 3.78
95 | O=C(NCC(c1cccs1)N1CCOCC1)c1ccc([N+](=O)[O-])cc1 (centres undefined) | -4.42
96 | CCOCCCN(C(=O)c1snc(C(N)=O)c1N)C(C(=O)NC1CCCC1)c1ccc(O)cc1 (centres undefined) | 12.3
97 | O=C(c1ccc(Cl)s1)N(Cc1nnc(-c2ccccc2Cl)o1)C1CC1 | 31.8
98 | CCCN(Cc1nnc(-c2ccccc2Cl)o1)C(=O)c1oc2ccccc2c1C | -13.1
99 | O=C(C1=COCCO1)N(Cc1nnc(-c2ccccc2Cl)o1)C1CC1 | 2.01
100 | CCCN(Cc1nnc(-c2ccccc2Cl)o1)C(=O)c1cc2ccccc2o1 | 30.8
101 | COc1ccc(S(=O)(=O)N2CCOC23CCN(S(=O)(=O)c2cc(C)ccc2OC)CC3)cc1 | 5.02
102 | CC(NC(=O)CC1Sc2ccccc2NC1=O)c1ccccc1 (centres undefined) | 0.31
103 | CCN(CC)C(=O)C(=O)N/N=C/c1ccc(C(=O)OC)cc1 | -0.1
104 | CCOc1cc2c(cc1OCC)C(c1ccc(C(=O)O)cc1)NCC2 (centres undefined) | -6.9
105 | Cc1cccc(C(=O)O/N=C(\N)c2cccc([N+](=O)[O-])c2)c1 | 75
106 | N/C(=N/OC(=O)c1cccc([N+](=O)[O-])c1)c1cccc([N+](=O)[O-])c1 | 18.3
107 | COc1ccc(C(CNC(=O)c2cccc(NC(=O)c3cccs3)c2)N2CCCC2)cc1 (centres undefined) | 27.7
108 | CCn1nc(-c2ccccc2)nc2c(=O)n(C)c(=O)nc1-2 | -28.8
109 | Cn1nc(-c2ccccn2)nc2c(=O)n(C)c(=O)nc1-2 | 74.7
